PubChem BioAssay AID720553 (National Center for Advancing Translational Sciences (NCATS), 2013)
The whole screen tested about 340,000 compounds, of which about 3,300 (0.97%) were called active.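 How the source made its calls: active means maximum activity change below -70%; inconclusive means maximum activity change from -70% to -50%; inactive means maximum activity change above -50%.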 Only a selection was taken, and actives are over-represented in it overall.

Test system: Potassium voltage-gated channel subfamily H member 2, brain isoform KCNH2 3.1 (human)
Assay: qHTS for Inhibitors of KCHN2 3.1: Mutant qHTS
Settings: U2OS KCNH2 3.1, thallium flux FluxOr; stronger effect = lower value
Summary of the method: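 Measured as rate of thallium-driven FluxOr signal in transduced U2OS cells carrying the 3.1 channel, read kinetically for 2 min upon stimulation; values are rate constants scaled to DMSO control wells.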
On the % scale 0 is the no-effect control and ±100 the full control effect.

Row | SMILES | activity change
1 | C[C@H]1NS(=O)(=O)c2cc(Cl)ccc2O[C@@H]1c1ccccc1 | -5.74% (inactive)
2 | CC1C(=O)N(Cc2cn(CC3CCCCC3)nn2)CCS(=O)(=O)N1Cc1ccc(-c2cccc(N(C)C)c2)cc1 (stereo unspecified) | -6.27% (inactive)
3 | C=CCNC(=O)/C(=C\c1cccc([N+](=O)[O-])c1)NC(=O)c1ccccc1 | -8.85% (inactive)
4 | COc1ccc(Cl)cc1NC(=O)CN(C)C(=O)c1cn(-c2ccccc2)nc1-c1cccs1 | -9.77% (inactive)
5 | Cc1cc2c3ccccc3[nH]c(=O)n2n1 | -1.28% (inactive)
6 | Nc1cc(=O)c2[nH]cnc2[nH]1 | 4.52% (inactive)
7 | Cc1cc(C)n(S(=O)(=O)c2cccc([N+](=O)[O-])c2)n1 | 8.67% (inactive)
8 | CCc1cc(-c2nnn(CCC3COCCO3)c2CC)ccc1-c1cn(Cc2ccc3ccccc3c2)nn1 (stereo unspecified) | 0.058% (inactive)
9 | O=C(N/C(=C\c1ccc([N+](=O)[O-])cc1)C(=O)N1CCOCC1)c1cccc(Br)c1 | -83.4% (active)
10 | CC(=O)Nc1ccc(SCC(=O)NC(=O)c2ccc(Cl)cc2)cc1 | -9.69% (inactive)
11 | Cc1cccc(NC(=O)CSCC(=O)Nc2nnc(C3CC3)s2)c1 | -6.65% (inactive)
12 | CCCCN(C)CCCNC(=O)c1cc(-c2cccs2)nc2ccccc12 | -71.7% (active)
13 | Cc1ccc(NC(=O)c2ccn(C(=O)Nc3ccccc3)n2)c(C)c1 | 11.1% (inactive)
14 | COC(=O)c1ccccc1N=NNc1ccc([N+](=O)[O-])cc1 | 5.4% (inactive)
15 | CC(C)c1c(C(=O)N/N=C/c2ccc(-c3ccccc3)cc2)nnn1-c1nonc1N | -1.92% (inactive)
16 | N#CC1(Nc2ccc3c4c(cccc24)CC3)CCCCC1 | 0.638% (inactive)
17 | COc1ccc(/C=C2\SC(=S)N(CCC(=O)N3CCOCC3)C2=O)cc1OC | -2.83% (inactive)
18 | CCOC(=O)N1CCN(Cc2nc3cc(NC(C)=O)ccc3n2C)CC1 | 8.13% (inactive)
19 | CCc1cc(C(=O)c2ccc(OC)cc2)c(NC(=O)CN2CCN(C)CC2)s1 | -103% (active)
20 | Cc1cccc(-n2cc(CN3CCN(C(=O)c4ncn[nH]4)CC3)c(-c3cccc(F)c3)n2)c1 | 0.932% (inactive)
21 | Cc1ccc(-c2nc3ccc(Cl)cn3c2Cc2ccccc2)cc1 | -5.74% (inactive)
22 | O=C(NCC(F)(F)F)c1ccc(S(=O)(=O)NCCc2ccc3c(c2)OCCO3)cc1 | -2.33% (inactive)

Row | SMILES | activity change
23 | COc1ccc(NC(=O)CN(C)C(=O)c2cccc(S(=O)(=O)N3CCN(c4ccccc4)CC3)c2)cc1 | -101% (active)
24 | Cc1cc(OCC(=O)Nc2nccs2)c2c(C)c(C)c(=O)oc2c1 | -8.76% (inactive)
25 | O=C(Nc1cccc(NC(=O)c2ccccc2[N+](=O)[O-])c1)c1ccccc1Cl | -165% (active)
26 | CCOC(=O)CSc1nc2c(sc(=S)n2CCc2ccccc2)c(=O)n1Cc1ccco1 | -91% (active)
27 | Cc1ccc(NC(=O)CN(C)C(=O)c2cccc(S(=O)(=O)N3CCCC3)c2)cc1 | 4.37% (inactive)
28 | O=C1NC(Cc2ccccc2)c2nc3ccc(Br)cc3c(=O)n2-c2cc3ccccc3cc21 (stereo unspecified) | -16.2% (inactive)
29 | O=C(CN1CCCCC1)Nc1ccccc1C(=O)NC1CC1 | -2.8% (inactive)
30 | C[C@H]1CCC(=O)N([C@H](CSc2ccccc2)Cc2ccccc2)CC1 | 2.57% (inactive)
31 | Nc1ccc2nc3c(=O)[nH]c(=S)[nH]c3nc2c1 | -92.4% (active)
32 | C[C@@H]1CN([C@@H](C)CO)S(=O)(=O)c2ccc(-c3ccc(C(=O)N(C)C)cc3)cc2O[C@@H]1CN(C)Cc1ccccc1C(=O)O | -0.261% (inactive)
33 | CCOC(=O)CSc1nnc(CNC(=O)c2ccco2)n1-c1ccc(F)cc1 | -10.2% (inactive)
34 | CCCCCCNC(=O)O[C@]12C[C@@H](C(=O)OC)[C@@H](C(=O)OC)C[C@@]1(O)CN(S(=O)(=O)c1ccc(C)cc1)C2 | -9.12% (inactive)
35 | COc1ccccc1C(=O)NC(=S)Nc1ccc(N2CCOCC2)cc1 | 6.65% (inactive)
36 | COc1ccccc1OCCNC(=O)c1cc([N+](=O)[O-])cc([N+](=O)[O-])c1 | -8.81% (inactive)
37 | COc1ccccc1C(CNC(=O)c1cccc(S(=O)(=O)Nc2ccc(F)cc2)c1)N(C)C (stereo unspecified) | 0.933% (inactive)
38 | Cc1ccc(Cc2c(-c3ccc(C)cc3)nc3c4ccccc4ccn23)cc1 | -46.3% (inactive)
39 | CSc1nnc(CNC(=O)c2ccccc2)n1-c1ccc(F)cc1 | -88.2% (active)
40 | Cc1ccc(S(=O)(=O)N(C)C)cc1NC(=O)/C=C/c1cccs1 | -14.2% (inactive)
41 | O=C(c1ncn2c1c(=O)[nH]c1ccccc12)N1CCc2ccccc2C1 | -7.26% (inactive)
42 | CCOC(=O)Cn1c(-c2cccnc2Cl)nc2ccccc21 | -86.5% (active)
43 | C[C@@H]1CN([C@H](C)CO)C(=O)c2cc(-c3ccc(F)cc3)cnc2O[C@H]1CN(C)C(=O)c1ccc(F)cc1 | -4.52% (inactive)
44 | N=c1n(CCc2ccccc2)c2ccccc2n1Cc1ccccc1F | -48.9% (inactive)

Row | SMILES | activity change
45 | CC1=C(C(=O)N2CCOCC2)CC(CC(=O)NCc2cccc3ccccc23)C(=O)N1CCC1=CCCCC1 (stereo unspecified) | 1.47% (inactive)
46 | CCOC(=O)C1CCN(Cc2c(C(=O)N3CCOCC3)nc3c(C)cccn23)CC1 | -6.64% (inactive)
47 | Cc1cc(OCC(=O)NCC(O)c2ccccc2)c2c(C)c(C)c(=O)oc2c1 (stereo unspecified) | 29.5% (inactive)
48 | Cc1ccccc1NC(=O)c1cnn(-c2ccccc2)c1NC(=O)c1ccco1 | 11.4% (inactive)
49 | Cc1ccc([C@@H]2CC=C(C(=O)O)[C@H](c3cccc(Cl)c3)N2S(=O)(=O)c2ccc(C)cc2)cc1 | -83.7% (active)
50 | COc1cc(C2C(C#N)=C(N)Oc3n[nH]c(-c4ccccn4)c32)cc(OC)c1OC (stereo unspecified) | -3.63% (inactive)
51 | O=C(NCCCN1CCN(c2ccc(F)cc2)CC1)Nc1ccc([N+](=O)[O-])cc1 | -86.7% (active)
52 | CC1CC(NC(=S)N(C)C)CC(C)(C)C1 (stereo unspecified) | -0.254% (inactive)
53 | CN(C)CCN(C(=O)CN1C(=O)c2ccccc2C1=O)c1nc2cc3c(cc2s1)OCCO3 | 4.48% (inactive)
54 | O=C1c2ccccc2C(=O)c2c1cccc2N1CCN(CCO)CC1 | -26.5% (inactive)
55 | O=C(C1CCN(C2CCN(Cc3cccc4c3OCO4)CC2)CC1)N1CCOCC1 | 1.54% (inactive)
56 | Cc1ccccc1NC(=O)Cc1nc(COC(=O)C(C)(C)Oc2ccc(Cl)cc2)cs1 | 0.0076% (inactive)
57 | O=C(COC(=O)c1ccccc1Cl)NC1CCCCCCC1 | -1.39% (inactive)
58 | C[C@@H]1CN([C@H](C)CO)C(=O)CCCn2nncc2CO[C@@H]1CN(C)C(=O)OCc1ccccc1 | 1.9% (inactive)
59 | COc1ccccc1NC(=O)C(CC(=O)O)Cc1cc(C)cc(C)c1 (stereo unspecified) | 12.9% (inactive)
60 | COCOCCn1cc(CN2CCS(=O)(=O)N(Cc3ccc(-c4ccccc4)cc3)C(CC(C)C)C2=O)nn1 (stereo unspecified) | -28.9% (inactive)
61 | COc1ccc(CC(=O)Nc2c(C(N)=O)oc3ccccc23)cc1 | -8.15% (inactive)
62 | O=C(CN1CCN(C(=O)c2ccco2)CC1)Nc1ccc2c(c1)OCO2 | 0.979% (inactive)
63 | CCOC(=O)C(=Cc1ccccc1)C(=O)c1ccccc1 | -13.1% (inactive)
64 | Cc1ccc(OCC(=O)Nc2ccccc2C(=O)NC2CC2)cc1 | 21% (inactive)
65 | O=S(=O)(c1cccs1)N1CCc2ccccc2C1 | 6.27% (inactive)
66 | COc1cc(OC)cc(C(=O)Nc2ccc(-c3nc4ccccc4o3)c(O)c2)c1 | -93.4% (active)

Row | SMILES | activity change
67 | O=c1[nH]c(CN2CCOCC2)nc2scc(-c3ccccc3)c12 | 0.718% (inactive)
68 | COc1cccc(NC(=O)N(C)C[C@@H]2Oc3ncc(Br)cc3C(=O)N([C@@H](C)CO)C[C@H]2C)c1 | -4.03% (inactive)
69 | COCCN(C(=O)COC(=O)Cc1cccc(OC)c1)c1c(N)n(Cc2ccccc2)c(=O)[nH]c1=O | 8.15% (inactive)
70 | Cc1cc2oc(=O)cc(CN3CCN(S(=O)(=O)c4cccs4)CC3)c2cc1C(C)C | -5.54% (inactive)
71 | O=C(Nc1cc(S(=O)(=O)N2CCOCC2)ccc1OCC(F)(F)F)c1ccc(N2CCCC2=O)cc1 | -24.2% (inactive)
72 | Cc1ccc(Oc2ccc3c(c2)C(=O)N(c2cccc4cccnc24)C3=O)cc1 | -1.2% (inactive)
73 | COc1ccc(C2=NS(=O)(=O)N(C)C(C(=O)N(C)Cc3ccccc3)=C2)cc1 | 7.33% (inactive)
74 | Cc1ccc(NC(=O)Cn2sc3ccccc3c2=O)cc1 | 8.97% (inactive)
75 | O=C(NCc1ccccc1CN1CCCC1)c1cccc(S(=O)(=O)Nc2ccc(F)cc2)c1 | -81.1% (active)
76 | Cc1cccc(N2C(=O)N3[C@H](c4ccc(F)cc4)[C@@H]4C(=O)N(C5CCCCC5)C(=O)[C@@H]4[C@]3(Cc3ccccc3)C2=O)c1 | -81.5% (active)
77 | Cc1cc(-c2ccc(C)c(S(=O)(=O)NC(C)Cc3ccco3)c2)on1 (stereo unspecified) | -6.2% (inactive)
78 | COCCCN1C(=O)C(CC(=O)NCc2cccs2)CC(C(=O)N2CCOCC2)=C1C (stereo unspecified) | 3.81% (inactive)
79 | CCOc1ccc(NC(=O)N2CCN(CC)CC2)cc1 | 10.1% (inactive)
80 | N#CCCN(C(=S)Nc1ccc(Cl)c(Cl)c1)C1CCCCC1 | -7.86% (inactive)
81 | O=C(Nc1sc2c(c1C(=O)O)CCC2)c1ccccc1F | -113% (active)
82 | Cc1ccc(OCc2nnc(SC3CCc4ccccc4C3=O)n2C)cc1 (stereo unspecified) | -114% (active)
83 | Cc1ccc(-c2ccc(CN3C(C(C)C)C(=O)N(Cc4cn(CCC5OCCO5)nn4)CCS3(=O)=O)cc2)cc1 (stereo unspecified) | 0.464% (inactive)
84 | C[C@H](CO)N1C[C@H](C)[C@@H](CN(C)S(=O)(=O)c2ccc(Oc3ccccc3)cc2)OCc2cn(nn2)CCCC1=O | 2.39% (inactive)
85 | CCN=C1S/C(=C\c2cc(Br)ccc2OCC(=O)OCC)C(=O)N1CC | -71.6% (active)
86 | CSc1ccc(NC(=O)N2CC(C)OC(C)C2)cc1 (stereo unspecified) | 8.24% (inactive)
